15 targets from the supplement of paper PMC10849652 can be followed below.

Common to all, as to experiment: log2 fold change, soluble protein after heating vs DMSO (PISA); higher = thermal stabilisation; K562 lysate, 10 uM; active = over 0.2 and 3.5 SD of the protein, either way, in both replicates (recomputed)
Compound in one test: C#Cc1cccc(Nc2ncnc3cc(OCCOC)c(OCCOC)cc23)c1 [erlotinib]
In outline:
(§1)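 A 30 min treatment with 10 μM compound was applied to crude K562 extract at 1 mg/mL protein in PBS pH 7.4 with 1 mM MgCl2. Heating for 3 min spanned 48°C-58°C, after which aliquots were pooled, adjusted to 0.5% NP-40 at 4°C and spun at 21,000xg for 90 min. TMTpro 16plex LC-MS/MS of the supernatant, with channel sums equalised, gave values recorded as log-two fold change in thermal stability against solvent controls, from duplicates.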

Compound in test [1]: C/C(=N\NC(=O)C1=CC(=CC=C1)S(=O)(=O)N2CCOCC2)/C3=C(C=CC(=C3)Cl)O
In outline: as §1

Compound in test [2]: C1=CC(=CC=C1C2=NC3=C(N2)C=C(C=C3)C(=O)N)OC4=CC=C(C=C4)Cl
In outline: as §1

Compound in test [3]: C1=CC2=C(C=CC(=C2)/C=C\3/C(=O)NC(=NCC4=CC=CS4)S3)N=C1
In outline: as §1

Compound in test [4]: C1=CC2=NC=CN=C2C=C1/C=C/3\C(=O)NC(=O)S3
In outline: as §1

Compound in test [5]: C1=CC=C(C=C1)C2=NC(=C(N2)C3=CC=NC=C3)C4=CC(=C(C=C4)Cl)O
In outline:
as §1

Compound in test [6]: C1=CC=C2C(=C1)C3=NNC4=CC=CC(=C43)C2=O
In a few lines: as §1

Compound in test [7]: C1CCN(C1)C(=O)NC2=CC=CC(=C2)NC3=NC=C(C(=N3)NCCC4=CN=CN4)Br
In outline:
as §1

Compound in test [8]: C1CN(CCC1(CC2=CC=C(C=C2)Cl)N)C3=NC=NC4=C3C=CN4
In outline: as §1

Compound in a further test: C1COCCN1CCN2C3=CC=CC=C3N=C2NC(=O)C4=CC(=CC=C4)[N+](=O)[O-] [IRAK-1-4 Inhibitor I]
In outline:
as §1

The full data set covers some 8,800 targets. This sample favours those with a hit. About 0.5% of all pairs of compound and target were hits. A number with no mark means an inactive call.

Chain of UniProt O76075 (O76075 whole entry, looked up): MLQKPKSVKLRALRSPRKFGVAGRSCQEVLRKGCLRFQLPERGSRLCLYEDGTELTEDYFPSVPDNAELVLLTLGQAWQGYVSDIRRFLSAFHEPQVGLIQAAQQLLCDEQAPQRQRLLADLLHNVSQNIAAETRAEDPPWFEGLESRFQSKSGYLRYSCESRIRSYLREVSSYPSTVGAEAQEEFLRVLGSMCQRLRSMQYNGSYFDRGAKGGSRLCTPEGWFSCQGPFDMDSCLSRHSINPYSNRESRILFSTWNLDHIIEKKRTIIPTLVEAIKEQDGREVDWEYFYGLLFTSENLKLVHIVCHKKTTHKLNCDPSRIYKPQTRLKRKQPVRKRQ
Chain of UniProt P67870 (P67870 whole entry, looked up): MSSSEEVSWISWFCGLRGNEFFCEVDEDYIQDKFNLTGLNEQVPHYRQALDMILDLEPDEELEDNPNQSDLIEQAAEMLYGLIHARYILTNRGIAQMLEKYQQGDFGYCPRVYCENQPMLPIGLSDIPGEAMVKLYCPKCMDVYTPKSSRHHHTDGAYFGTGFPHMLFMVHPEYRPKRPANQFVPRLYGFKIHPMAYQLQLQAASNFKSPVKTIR
Chain of UniProt Q9NQI0 (Q9NQI0 whole entry, looked up): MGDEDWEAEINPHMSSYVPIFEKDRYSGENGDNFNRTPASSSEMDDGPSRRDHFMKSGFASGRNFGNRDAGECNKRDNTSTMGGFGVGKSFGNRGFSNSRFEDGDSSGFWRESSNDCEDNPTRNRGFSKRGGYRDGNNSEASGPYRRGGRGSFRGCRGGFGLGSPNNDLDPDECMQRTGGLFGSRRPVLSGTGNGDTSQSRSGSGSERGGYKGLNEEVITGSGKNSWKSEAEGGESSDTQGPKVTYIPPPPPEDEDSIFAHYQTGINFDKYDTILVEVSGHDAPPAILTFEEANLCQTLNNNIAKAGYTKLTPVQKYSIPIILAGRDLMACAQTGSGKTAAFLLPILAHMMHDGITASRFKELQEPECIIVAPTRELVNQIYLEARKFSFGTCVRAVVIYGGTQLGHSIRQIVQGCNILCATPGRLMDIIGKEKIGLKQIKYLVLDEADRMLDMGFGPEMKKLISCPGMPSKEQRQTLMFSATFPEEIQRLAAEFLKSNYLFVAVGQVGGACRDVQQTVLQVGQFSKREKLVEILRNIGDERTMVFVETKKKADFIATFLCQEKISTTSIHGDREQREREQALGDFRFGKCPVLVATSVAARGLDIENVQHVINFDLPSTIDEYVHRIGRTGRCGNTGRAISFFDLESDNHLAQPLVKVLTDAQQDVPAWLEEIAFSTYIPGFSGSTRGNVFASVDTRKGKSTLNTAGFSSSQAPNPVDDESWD
Chain of UniProt Q9H4E7 (Q9H4E7 whole entry, looked up): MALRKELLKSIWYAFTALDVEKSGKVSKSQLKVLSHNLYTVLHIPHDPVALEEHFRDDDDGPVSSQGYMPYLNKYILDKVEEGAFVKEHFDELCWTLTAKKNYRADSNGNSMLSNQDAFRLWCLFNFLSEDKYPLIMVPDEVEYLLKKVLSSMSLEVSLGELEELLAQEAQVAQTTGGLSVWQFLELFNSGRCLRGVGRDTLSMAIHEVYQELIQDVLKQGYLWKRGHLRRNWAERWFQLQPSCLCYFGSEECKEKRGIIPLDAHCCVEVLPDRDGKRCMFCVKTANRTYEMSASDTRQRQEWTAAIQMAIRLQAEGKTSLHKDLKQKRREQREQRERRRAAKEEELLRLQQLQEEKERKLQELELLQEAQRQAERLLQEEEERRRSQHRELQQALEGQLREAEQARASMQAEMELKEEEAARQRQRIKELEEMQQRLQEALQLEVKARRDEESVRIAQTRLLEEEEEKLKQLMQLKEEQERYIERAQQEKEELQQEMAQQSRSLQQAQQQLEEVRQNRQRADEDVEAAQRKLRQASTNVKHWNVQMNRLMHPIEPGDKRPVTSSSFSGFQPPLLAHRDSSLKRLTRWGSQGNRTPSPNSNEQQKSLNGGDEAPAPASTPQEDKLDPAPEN
Chain of UniProt Q96KP4 (Q96KP4 whole entry, looked up): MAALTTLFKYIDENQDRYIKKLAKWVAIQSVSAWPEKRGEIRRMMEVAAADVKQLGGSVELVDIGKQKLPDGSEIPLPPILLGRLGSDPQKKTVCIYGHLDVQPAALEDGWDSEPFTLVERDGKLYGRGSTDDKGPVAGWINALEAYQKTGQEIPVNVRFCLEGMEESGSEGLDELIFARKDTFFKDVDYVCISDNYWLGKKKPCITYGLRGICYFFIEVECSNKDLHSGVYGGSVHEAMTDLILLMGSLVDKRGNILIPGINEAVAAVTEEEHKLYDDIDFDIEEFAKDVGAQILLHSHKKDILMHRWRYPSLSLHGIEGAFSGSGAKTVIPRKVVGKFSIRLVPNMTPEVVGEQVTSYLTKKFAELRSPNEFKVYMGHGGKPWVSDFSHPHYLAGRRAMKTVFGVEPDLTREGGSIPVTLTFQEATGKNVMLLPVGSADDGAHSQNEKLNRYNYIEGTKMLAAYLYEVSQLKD
Chain of UniProt O95628 (O95628 whole entry, looked up): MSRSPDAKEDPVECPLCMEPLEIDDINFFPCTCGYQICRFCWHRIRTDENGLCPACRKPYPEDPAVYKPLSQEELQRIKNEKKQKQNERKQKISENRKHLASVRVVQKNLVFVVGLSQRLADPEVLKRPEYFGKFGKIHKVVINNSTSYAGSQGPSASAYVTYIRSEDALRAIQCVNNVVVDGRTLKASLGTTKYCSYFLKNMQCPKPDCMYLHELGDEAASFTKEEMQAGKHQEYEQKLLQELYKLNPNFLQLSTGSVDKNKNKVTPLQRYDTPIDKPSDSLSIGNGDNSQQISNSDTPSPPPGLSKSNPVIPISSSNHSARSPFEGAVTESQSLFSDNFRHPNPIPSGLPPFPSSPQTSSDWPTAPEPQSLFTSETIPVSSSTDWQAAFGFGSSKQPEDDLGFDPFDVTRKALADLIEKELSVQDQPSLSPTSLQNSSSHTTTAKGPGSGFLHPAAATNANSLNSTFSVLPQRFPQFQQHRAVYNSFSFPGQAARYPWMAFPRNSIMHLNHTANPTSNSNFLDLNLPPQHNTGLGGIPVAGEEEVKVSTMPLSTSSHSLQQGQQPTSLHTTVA
Chain of UniProt Q96KC8 (Q96KC8 whole entry, looked up): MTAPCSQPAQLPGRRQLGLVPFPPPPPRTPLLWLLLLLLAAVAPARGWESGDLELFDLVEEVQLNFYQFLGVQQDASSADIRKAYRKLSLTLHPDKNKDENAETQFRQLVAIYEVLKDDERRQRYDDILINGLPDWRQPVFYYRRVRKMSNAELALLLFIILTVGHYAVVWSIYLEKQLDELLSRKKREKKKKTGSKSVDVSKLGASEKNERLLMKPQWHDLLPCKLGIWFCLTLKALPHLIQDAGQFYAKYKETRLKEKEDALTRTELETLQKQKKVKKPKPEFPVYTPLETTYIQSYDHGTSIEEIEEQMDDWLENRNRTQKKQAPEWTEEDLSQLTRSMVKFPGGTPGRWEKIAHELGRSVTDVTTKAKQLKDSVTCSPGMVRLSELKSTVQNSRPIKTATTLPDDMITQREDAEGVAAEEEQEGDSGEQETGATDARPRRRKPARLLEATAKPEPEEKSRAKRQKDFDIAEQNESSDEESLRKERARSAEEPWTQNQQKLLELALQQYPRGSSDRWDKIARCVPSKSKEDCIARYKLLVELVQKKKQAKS
Chain of UniProt P48729 (P48729 whole entry, looked up): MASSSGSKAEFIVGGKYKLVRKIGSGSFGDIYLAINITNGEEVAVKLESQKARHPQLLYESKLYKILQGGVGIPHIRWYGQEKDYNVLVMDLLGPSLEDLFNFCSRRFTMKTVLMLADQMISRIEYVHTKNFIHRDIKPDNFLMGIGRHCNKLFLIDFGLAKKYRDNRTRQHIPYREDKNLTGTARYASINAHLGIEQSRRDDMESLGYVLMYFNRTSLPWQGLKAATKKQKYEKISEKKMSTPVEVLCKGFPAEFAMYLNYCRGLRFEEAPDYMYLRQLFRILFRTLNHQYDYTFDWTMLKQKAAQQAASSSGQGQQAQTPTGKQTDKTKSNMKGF
Chain of UniProt P31146 (P31146 whole entry, looked up): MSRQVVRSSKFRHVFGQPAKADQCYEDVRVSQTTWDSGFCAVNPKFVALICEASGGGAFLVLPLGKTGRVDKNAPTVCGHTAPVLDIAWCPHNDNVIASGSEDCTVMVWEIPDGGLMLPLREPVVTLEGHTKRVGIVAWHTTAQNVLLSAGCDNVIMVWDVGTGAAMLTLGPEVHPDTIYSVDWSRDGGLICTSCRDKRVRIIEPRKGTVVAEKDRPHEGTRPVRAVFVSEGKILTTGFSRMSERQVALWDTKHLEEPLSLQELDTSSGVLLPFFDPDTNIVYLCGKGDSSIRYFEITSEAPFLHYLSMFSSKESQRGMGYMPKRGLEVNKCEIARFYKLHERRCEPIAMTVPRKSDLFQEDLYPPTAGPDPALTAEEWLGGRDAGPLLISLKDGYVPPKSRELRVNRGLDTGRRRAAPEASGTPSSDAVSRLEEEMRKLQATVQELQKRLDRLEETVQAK
Chain of UniProt Q9UBU7 (Q9UBU7 whole entry, looked up): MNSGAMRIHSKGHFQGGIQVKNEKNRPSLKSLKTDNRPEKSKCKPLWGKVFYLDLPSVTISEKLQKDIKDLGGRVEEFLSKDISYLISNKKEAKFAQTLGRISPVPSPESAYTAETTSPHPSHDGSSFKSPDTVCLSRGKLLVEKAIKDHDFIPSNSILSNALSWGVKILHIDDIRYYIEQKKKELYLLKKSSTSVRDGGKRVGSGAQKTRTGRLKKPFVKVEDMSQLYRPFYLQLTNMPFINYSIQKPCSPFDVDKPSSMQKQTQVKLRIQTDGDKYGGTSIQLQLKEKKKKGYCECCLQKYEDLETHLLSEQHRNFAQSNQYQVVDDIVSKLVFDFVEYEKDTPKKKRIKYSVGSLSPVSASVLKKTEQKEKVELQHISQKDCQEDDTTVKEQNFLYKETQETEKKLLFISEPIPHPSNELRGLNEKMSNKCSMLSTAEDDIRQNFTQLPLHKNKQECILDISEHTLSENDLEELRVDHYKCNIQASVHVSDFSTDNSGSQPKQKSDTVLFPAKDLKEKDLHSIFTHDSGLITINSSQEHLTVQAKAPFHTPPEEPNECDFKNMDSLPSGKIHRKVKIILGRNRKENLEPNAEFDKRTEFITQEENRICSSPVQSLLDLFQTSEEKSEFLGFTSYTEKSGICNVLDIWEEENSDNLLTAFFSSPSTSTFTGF

For the target CNOT4 isoform 6 (UniProt O95628), the log2 fold change is -0.025 with erlotinib; -0.016 in test [1]; 0.005 in test [2]; 0.017 in test [3]; 0.009 in [4]; -0.035 in [5]. Further, the log2 fold change was 0.043 in [6], -0.032 in test [7], -0.013 in [8] and 0.041 with IRAK-1-4 Inhibitor I.

Turning to CSNK2B (UniProt P67870), the log2 fold change is 0.045 in the test with erlotinib; -0.107 in [1]; -0.039 in test [2]; 0.151 in test [3]; 0.33 (active) in [4]; -0.012 in test [5]. Also, the log2 fold change in test [6] was 0.198; in test [7], 0.145; in test [8], 0.041; in the test with IRAK-1-4 Inhibitor I it was 0.021.

In the case of DNAJC1 (UniProt Q96KC8), the log2 fold change is -0.018 with erlotinib; -0.011 in [1]; -0.159 in test [2]; -0.053 in test [3]; 0.032 in test [4]; -0.044 in test [5]. The log2 fold change in test [6] was -0.039; in [7], -0.011; in test [8], 0.017; with IRAK-1-4 Inhibitor I, 0.013.

Consider DFFB (UniProt O76075), for which the log2 fold change with erlotinib is -0.055; in test [1], 0.062; in [2] it was 0.071; in test [3], 0.048; in test [4] it was 0.084; in test [5] it was 0.047. Also, the log2 fold change in test [6] is 0; in test [7] it was 0.013; in test [8], -0.019; with IRAK-1-4 Inhibitor I, 0.008.

Regarding DAZAP1 (UniProt Q96EP5), the log2 fold change was -0.017 in the test with erlotinib; 0.008 in test [1]; 0.03 in test [2]; 0.023 in test [3]; 0.026 in test [4]; 0.017 in [5]. The log2 fold change in test [6] is -0.047; in [7], 0.02; in test [8], -0.004; with IRAK-1-4 Inhibitor I it was 0.012.

Regarding CNDP2 (UniProt Q96KP4), the log2 fold change in the test with erlotinib was -0.016; in [1] it was 0.004; in [2], 0.02; in test [3], -0.038; in test [4], -0.009; in test [5], -0.022. Moreover, the log2 fold change in test [6] is 0.007; in test [7], 0.039; in test [8] it was 0.041; with IRAK-1-4 Inhibitor I, 0.051.

Take CSNK1A1 (UniProt P48729): the log2 fold change with erlotinib was -0.027; in [1], -0.106; in test [2], 0.093; in [3], 0.028; in [4] it was 0.013; in test [5], 0.217. Further, the log2 fold change is 0.406 (active) in test [6], -0.082 in test [7], -0.032 in [8] and -0.038 with IRAK-1-4 Inhibitor I.

On to CORO1A (UniProt P31146), for which the log2 fold change is 0.077 with erlotinib; 0.086 in test [1]; -0.032 in [2]; 0.036 in [3]; -0.022 in [4]; 0.005 in test [5]. For the same target, the log2 fold change in [6] is 0.009; in test [7], 0.155; in test [8], -0.031; with IRAK-1-4 Inhibitor I, 0.021.

For DCUN1D4 isoform 3 (UniProt Q92564), the log2 fold change with erlotinib is -0.025; in test [1] it was -0.118; in test [2], 0.068; in [3] it was -0.127; in [4], -0.063; in test [5], -0.026. The log2 fold change in test [6] is -0.053; in test [7] it was -0.09; in test [8], -0.113; with IRAK-1-4 Inhibitor I, 0.005.

With DDX4 (UniProt Q9NQI0), the log2 fold change is -0.043 with erlotinib; 0.165 in test [1]; -0.112 in test [2]; -0.028 in test [3]; -0.055 in test [4]; 0.114 in [5]. Moreover, the log2 fold change in test [6] was -0.004; in [7], 0.002; in test [8], 0.011; with IRAK-1-4 Inhibitor I, -0.109.

For the target CLPB isoform 2 (UniProt Q9H078), the log2 fold change with erlotinib was 0.023; in test [1], -0.029; in test [2] it was -0.028; in test [3], 0.02; in test [4], -0.047; in test [5], -0.018. For the same target, the log2 fold change in test [6] is 0.006; in test [7], 0.022; in test [8] it was 0.055; in the test with IRAK-1-4 Inhibitor I, -0.002.

On to CNP (UniProt P09543), for which the log2 fold change with erlotinib was -0.005; in [1], -0.066; in test [2], 0.002; in test [3], -0.012; in [4], -0.022; in test [5], 0.007. Besides, the log2 fold change was -0.004 in [6], -0.016 in test [7], 0 in test [8] and -0.002 with IRAK-1-4 Inhibitor I.

Regarding DHCR7 (UniProt Q9UBM7), the log2 fold change with erlotinib is -0.051; in test [1] it was 0.081; in test [2], -0.153; in [3], -0.016; in test [4] it was 0.033; in [5] it was -0.024. Besides, the log2 fold change in test [6] is -0.019; in test [7], -0.058; in [8], 0.075; with IRAK-1-4 Inhibitor I, 0.007.

Consider DBF4 (UniProt Q9UBU7), for which the log2 fold change in the test with erlotinib is 0.03; in [1] it was 0.056; in test [2], 0.005; in test [3] it was -0.033; in [4], -0.342 (active); in test [5], 0.098. Also, the log2 fold change in test [6] was -0.058; in [7], -0.068; in test [8], -0.022; with IRAK-1-4 Inhibitor I, 0.04.

DEF6 (UniProt Q9H4E7): the log2 fold change with erlotinib was 0.02; in test [1] it was 0.07; in test [2], -0.072; in test [3], 0.067; in [4], -0.104; in test [5] it was 0.016. The log2 fold change is -0.131 in test [6], 0.05 in test [7], 0 in test [8] and 0.019 in the test with IRAK-1-4 Inhibitor I.
